From PubChem BioAssay
A selection: hits, their analogues and other compounds. The true share with any hit is near 6.3%.
ATXN2 expr inh: reduces ATXN2 reporter expression in HEK-293 cells; HEK-293 ATXN2-luciferase reporter, luminescence, 24 h; Potency, µM (series often up to 57 µM), without a hit: at the top dose activity change, negative = inhibition, actives largely listed as inhibitors; AID 1745845; 360,000 tested, 0.72% active; further: on the % scale 0 is the no-effect control and ±100 the full control effect; nearly all actives have a fitted effect of over 55% in size
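qHTS (up to 57 uM final) was run with 24 h compound exposure of reporter cells at 37 °C. Each well was multiplexed: SteadyGlo luminescence measured ATXN2-luciferase expression after a fluorogenic Gly-Phe-AFC viability readout (25 uM final).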
HepG2 tox: counter-screen for TGF-b inhibitors: cytotoxicity in HepG2 cells; HepG2 CAGA-GFP viability, ATP luminescence, 18 h; Potency, µM (highest dose often 46.1 µM), inactives show at the highest dose activity change, negative = cytotoxicity, most hits filed as cytotoxic; 410,000 tested, 0.76% active
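CellTiter-Glo luminescence gave cytotoxicity after 18 hours at 37 degrees C. The cells were HepG2 CAGA-GFP in 1% FBS DMEM, stimulated with 500 pg/mL TGF-beta after compound addition. %Activity was normalised to no-cell wells (complete cell-killing) and DMSO (no toxicity), and curves were fitted and classified.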
RORg inh: ROR gamma (mouse) transcription inhibition; P51450; Drosophila S2 Gal4-RORgamma UAS-luciferase reporter, 20 h; Potency, µM (titrated, usually from 53.6 µM), for the others: at the highest dose activity change, negative = inhibition, hits mostly inhibitors; 310,000 tested, 5.4% active; further: on the % scale 0 is the no-effect control and ±100 the full control effect; nearly all actives have a fitted effect of over 60% in size
Target sequence (P51450 whole entry, looked up, the tested form may be a part): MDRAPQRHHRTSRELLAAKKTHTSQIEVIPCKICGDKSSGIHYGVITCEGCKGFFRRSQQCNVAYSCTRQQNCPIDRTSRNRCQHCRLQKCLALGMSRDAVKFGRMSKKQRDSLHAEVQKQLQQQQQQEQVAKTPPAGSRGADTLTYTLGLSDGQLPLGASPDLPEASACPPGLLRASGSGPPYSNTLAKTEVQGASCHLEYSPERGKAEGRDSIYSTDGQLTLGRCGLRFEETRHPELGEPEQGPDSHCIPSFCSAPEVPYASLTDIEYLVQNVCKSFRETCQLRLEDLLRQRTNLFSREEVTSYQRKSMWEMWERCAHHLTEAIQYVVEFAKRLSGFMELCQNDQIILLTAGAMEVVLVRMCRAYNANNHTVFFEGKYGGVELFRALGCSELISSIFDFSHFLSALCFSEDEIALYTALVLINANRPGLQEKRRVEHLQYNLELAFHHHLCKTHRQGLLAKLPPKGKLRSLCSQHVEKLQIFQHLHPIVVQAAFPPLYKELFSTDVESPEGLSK
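A Gal4/UAS one-hybrid system in insect cells: metallothionein-promoter Gal4–ROR gamma fusion plus Photinus luciferase reporter. Copper sulfate 700 uM final, 20 hr ambient incubation, luminescent detection after 10 min with reagent.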
TGFb inhibitor: TGF-b pathway inhibition; HepG2 CAGA-GFP TGF-b/SMAD3 reporter, GFP fluorescence, 18 h; TGF-beta stimulated, 500 pg/mL final; AID 588855; Potency, µM (highest dose often 46.1 µM), inactives show at the highest dose activity, negative = inhibition, actives largely listed as inhibitors; 410,000 tested, 1.2% active; further: on the % scale 0 is the no-effect control and ±100 the full control effect; nearly all actives have a fitted effect of over 65% in size
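Cell-based qHTS in HEPG2 carrying a CAGA-GFP Smad reporter; compounds added before 500 pg/mL final TGF-beta, 18 h incubation at 37 degrees C, GFP fluorescence quantified per cell by imaging cytometry.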
VP16 counter: Gal4-VP16 reporter inhibition counter-screen. Potency, µM (highest dose often 53.6 µM), for the others: top-dose activity, negative = inhibition, usual class: inhibitors. AID 2546. Drosophila S2 Gal4-VP16 UAS-luciferase, luminescence, 20 h. 310,000 tested, 3.5% active;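 further: Gal4-VP16 expression switched on by copper sulfate through the metallothionein promoter; on the % scale 0 is the no-effect control and ±100 the full control effect; nearly all actives have a fitted effect of over 50% in size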
ATXN viability: viability counter-screen for ATXN expression inhibitors. S2 cells (HEK-293 line with an ATXN2-luciferase reporter) viability, CellTiter-Fluor protease fluorescence, 24 h. Potency, µM (top dose mostly 56.7 µM), usual class: cytotoxic. 400,000 tested, 0.49% active. AID 651635; further: nearly all actives have a fitted effect of over 40% in size
* hit, by the source's call; i = inactive; u = inconclusive; x = no result given; [ ] = remark or other dose. The call rests on the fitted dose curve; in most records, active means well fitted curve in the direction sought with a large enough effect; inconclusive means small, poorly fitted or top-dose-only effect, or another doubt; inactive means no such curve, though single readings can be large; an effect the other way counts as inactive or inconclusive. Potency means the concentration at half of the fitted maximal effect.

SMILES	ATXN2 expr inh	HepG2 tox	RORg inh	TGFb inhibitor	VP16 counter	ATXN viability
O=C(NNc1ncc(C(F)(F)F)cc1Cl)c1c(Cl)cccc1Cl	u	-13.7%	0.891µM*	u	2.82µM*	i
O=C(CCCN1C(=O)S/C(=C\c2ccccc2)C1=O)NNC(=O)c1ccccc1O	u	-37.1%	0.447µM*	4.4%	2.51µM*	u
O=C(Cc1ccc(F)cc1)N/N=C/c1ccccn1	-9.4%	-11.1%	-31.9%	-1.4%	10.9%	i
CCOc1cc(C)c(S(=O)(=O)NC2CCCCC2)cc1C	3.6%	-23.0%	3.7%	u	11.2µM*	i
Cc1ccc(CNC(=O)c2ccc3c(c2)nc(C)n3-c2cccc(F)c2)cc1	x	15.5%	x	-1.7%	x	x
NNC(=S)NC1CCCCCCCCCCC1	x	8.91µM*	0.282µM*	10µM*	2.82µM*	i
CC(C)CCNC(=O)C(=O)NC1CCCC1	13.8%	-0.7%	-15.6%	-6.6%	1.1%	i
O=C1CCCCCN1C(=O)c1ccccc1	-8.4%	13.6%	x	0.0%	x	i
COc1ccc(-c2cc(-c3n[nH]c(=S)n3-c3ccccc3OC)[nH]n2)cc1	-4.5%	0.5%	u	10.8%	u	i
Cc1ccc(S(=O)(=O)/N=C2\C(=O)c3ccccc3C([O-])=C2n2cc[n+](CCC(C)C)c2)cc1	u	7.08µM*	8.91µM*	3.98µM*	u	i
Cc1nc2cnc(Oc3ccccc3)nc2n(C2CC2)c1=O	x	x	-30.6%	x	-0.2%	x
Cc1ccc2nc(NC(=S)NC(=O)c3cccs3)sc2c1	49.3%	-7.5%	1.12µM*	-2.7%	3.16µM*	i
N=c1n(CCN2CCOCC2)c2ccccc2n1CC(=O)c1ccc(Cl)c(Cl)c1	-21.1%	-55.4%	u	u	3.98µM*	u
O=C(C=Cc1ccccc1)c1cccs1	26.0%	-63.3%	x	11.2µM*	x	u
O=C(NC(NC1CCS(=O)(=O)C1)C(=O)c1cccs1)c1ccccc1 (configuration not stated)	8.1%	5.8%	0.8%	-0.5%	5.9%	i
CN(C)CCCN(C(=O)c1ccc(Br)s1)c1nc2ccc(F)cc2s1	-17.7%	11.9%	x	2.5%	x	i
S=c1[nH]ccn1-c1cccc(Cl)c1	-4.8%	-3.7%	12.6µM*	37.3%	u	i
Oc1csc(Cc2nc(-c3ccc4ccccc4c3)cs2)n1	58.7%	-18.7%	11.2µM*	-14.1%	-36.2%	u
CC(C)(C)c1cccc(C2(O)C(=O)c3ccccc3C2=O)c1O	4.1%	-14.8%	-27.5%	-10.0%	12.6µM*	i
CCc1sc(-c2cc3cccc(OC)c3oc2=O)nc1-c1ccccc1	x	-6.6%	x	-3.6%	x	x
CCOC(=O)c1cccc(NC(=O)[C@H](CSCc2ccccc2)N2Cc3ccccc3C2=O)c1	-2.7%	-5.9%	x	-9.7%	x	i
Nc1c(Cl)cc(/C=C2\C=Cc3ccccc32)cc1Cl	x	-49.3%	x	-14.1%	x	x
COC(=O)NC(CC(C)=O)c1ccc2c(c1)OCO2 (configuration not stated)	x	x	21.7%[10 µM]	x	-7.1%[10 µM]	x
COc1ccc(-c2noc(CSc3nnc(Cc4ccccc4)n3-c3ccccc3)n2)cc1OC	-25.2%	-49.7%	x	u	x	u
COc1cc2[nH]c(=S)nc(NCc3ccccn3)c2cc1OC	-25.9%	2.1%	-22.9%	-15.0%	2.6%	i
SMILES	ATXN2 expr inh	HepG2 tox	RORg inh	TGFb inhibitor	VP16 counter	ATXN viability
CC1(C)S[C@@H]2[C@H](NC(=O)C(C(=O)O)c3ccsc3)C(=O)N2[C@H]1C(=O)O (some centres not stated)	x	x	x	x	x	i
O=C(Nc1cccc(C(=O)OCc2cc(=O)n3c4c(sc3n2)CCCC4)c1)c1cccc(Cl)c1	x	6.8%	x	10.5%	x	x
O=C1c2cccc(NCCCNCCO)c2C(=O)c2cccc(NCCCNCCO)c21	13.4µM*	-64.7%	x	15.8µM*	x	x
O=C(Nc1cc(Cl)cc(Cl)c1)c1cc(S(=O)(=O)N2CCC3(CC2)OCCO3)ccc1F	u	-18.5%	x	-15.4%	x	u
COc1ccc(C2=Nn3c(nnc3-c3cccc(OC)c3OC)SC2)cc1OC	x	x	-5.8%	x	4.3%	x
C[C@]12C=CC(=O)C=C1CC[C@@H]1[C@@H]2[C@@H](O)C[C@@]2(C)[C@@H]1CC[C@]2(O)C(=O)CO	-3.5%	x	x	x	x	x
CCC(C)c1ccc(OCCn2cc(/C=N/NC(=O)CSc3nnc(C)s3)c3ccccc32)cc1 (configuration not stated)	117.6%	-36.8%	u	-19.6%	22.4µM*	i
COc1ccccc1Cn1c(=S)[nH]c2cc(C(=O)NCC3CCCO3)ccc2c1=O (configuration not stated)	x	4.4%	12.6µM*	-8.9%	u	i
COc1ccc(C(=O)c2ccc(Cl)cc2)c2ccccc12	-8.2%	-8.0%	-1.8%	-12.8%	5.6%	i
COCCN(C(=O)COC(=O)c1ccc(Cl)nc1)c1c(N)n(Cc2ccccc2)c(=O)[nH]c1=O	35.7%	9.9%	x	7.6%	x	i
COc1ccccc1NC(=O)Nc1nc(C(N)C(C)C)cs1 (configuration not stated)	u	-1.5%	x	u	x	i
Cc1oc(-c2ccc3c(c2)OCCO3)cc1C(=O)NC(CCC(=O)O)C(=O)O (configuration not stated)	31.6%	-0.6%	u	-25.5%	-17.1%	i
C[N+](C)(C)c1ccc(/C=C2\C=Cc3ccccc32)cc1	x	-30.5%	x	11.4%	x	x
COc1ccc(C(=O)Nc2ccccc2N2CCOCC2)cc1Br	3.6%	-5.1%	17.8µM*	10.8%	-20.7%	i
CC(C)N(C(=S)NC1CCCCC1)c1ccccc1	x	x	11.2µM*	x	u	x
Cc1cc(C)c(NC(=S)NCCO)c(C)c1	x	9.1%	-37.0%	2.3%	1.7%	i
Cc1cccc(-c2n[nH]c(=S)n2C)c1	-16.6%	-5.9%	u	10.5%	u	i
COc1ccc(C(=O)NCCn2ccc3ccccc32)c(OC)c1	43.4%	-0.7%	10µM*	-15.2%	u	i
CC(C)CNC(=O)CCSc1nc(-c2ccc3c(c2)OCO3)cc(C(F)(F)F)n1	5.8%	2.5%	x	6.3%	x	i
COc1cc(OC)c2ccc(=O)oc2c1C(CCN1CCOCC1)c1ccc2c(c1)OCO2 (configuration not stated)	-7.8%	-26.8%	10.3%	-20.4%	0.6%	8.91µM*
C=CCN=c1scc(-c2ccccc2)n1/N=C/c1ccccn1	2.7%	-11.3%	5.01µM*	u	10µM*	i
